# Measurements from PubChem BioAssay.
# The source made the active and inactive calls. Unless noted, no rule for the calls is given here.
# Experiments:
# [1] = compound effects on lung adenocarcinoma cell viability – A549, calcein-AM fluorescence, 48 h, basal, profiling panel (AID 1162); conditions: higher = more signal; also: test concentration not given here
# [2] = compound effects on differentiated 3T3-L1 adipocyte viability – cell-based, 3T3-L1 adipocytes, calcein-AM fluorescence, 48 h, basal, profiling panel (AID 1163); conditions: 3T3-L1 adipocytes viability, higher = more signal; also: test concentration not given here
# [3] = compound effects on hepatocellular carcinoma cell viability – HepG2, calcein-AM fluorescence, 48 h, basal, profiling panel (AID 1164); conditions: higher = more signal; also: test concentration not given here
# [4] = compound effects on multiple myeloma cell viability – MM1S, calcein-AM fluorescence, 48 h, basal, profiling panel (AID 1165); conditions: higher = more signal; also: test concentration not given here
# [5] = calcein-AM signal in unstimulated myeloma cells – cell-based, calcein-AM fluorescence, 48 h, PK04 Diversity Set, profiling panel (AID 1166); conditions: RPMI8226 myeloma viability, higher = more signal;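 also: cells grown under basal conditions without added stimulus; test concentration not given here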
# [6] = JC-1 mitochondrial signal, unstimulated HepG2 cells – cell-based, JC-1 fluorescence, 24 h, 100 nL compound, profiling panel (AID 1167); conditions: HepG2 mitochondrial potential, higher = more signal; also: test concentration not given here
# [7] = JC-1 mitochondrial signal, unstimulated adipocytes – cell-based, JC-1 fluorescence, 3T3-L1 adipocytes, 24 h, 100 nL compound, profiling panel (AID 1168); conditions: JC-1 mitochondrial fluorescence, higher = more signal, called active from +8 up or from −8 down; also: test concentration not given here
# [8] = JC-1 mitochondrial signal, unstimulated myeloma cells – cell-based, JC-1 fluorescence, RPMI8226, 24 h, 100 nL compound, profiling panel (AID 1169); conditions: JC-1 mitochondrial potential fluorescence, higher = more signal; also: test concentration not given here
# [9] = JC-1 mitochondrial signal, unstimulated MM1S myeloma – cell-based, JC-1 fluorescence, 24 h, 100 nL compound, profiling panel (AID 1170); conditions: MM1S mitochondrial potential, higher = more signal; also: test concentration not given here
# [10] = resazurin metabolic signal in A549 cells – cell-based, resazurin fluorescence, 24 h, PK04 Diversity Set, profiling panel (AID 1171); conditions: A549 viability, higher = more signal, called active from +8 up or from −8 down; also: test concentration not given here
# [11] = resazurin metabolic signal in HepG2 cells – cell-based, resazurin fluorescence, 24 h, PK04 Diversity Set, profiling panel (AID 1172); conditions: HepG2 viability, higher = more signal; also: test concentration not given here
# [12] = budding yeast growth changes without added modifier – OD600, strain BY4716, 24 h, basal condition, primary screen (AID 1173); conditions: S. cerevisiae BY4716 growth, OD600, 24 h; higher = more signal, called active from +8 up or from −8 down
# [13] = viability profiling in MM1S myeloma cells – cell-based, resazurin fluorescence, basal, 24 h, PK04 Diversity Set, profiling panel (AID 1174); conditions: higher = more signal, called active from +8 up or from −8 down; also: test concentration not given here
# [14] = target: Dihydroorotate dehydrogenase (quinone), mitochondrial (Plasmodium falciparum (isolate 3D7)) (UniProt Q08210); experiment: inhibition of P. falciparum DHODH – biochemical, C-terminal His tag, absorbance 600 nm, primary screen (AID 1175); conditions: PfDHODH enzyme, DCIP absorbance 600 nm; higher = more signal, called active from +8 up or from −8 down;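 also: recombinant parasite enzyme with a five histidine tag at its C terminus; test concentration not given here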
# [15] = inhibition of PAO1 biofilm formation – strain PAO1, LB-PBS medium, absorbance 600 nm, primary screen (AID 1176); also: test concentration not given here; conditions: P. aeruginosa PAO1 growth/biofilm, A600, 12 h; higher = more signal
# [16] = growth modulation of vineyard yeast isolate – strain RM11-1a, OD600, basal, 24 h, primary screen (AID 1177);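 also: cultures grown under basal conditions with no added stressor; test concentration not given here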; conditions: S. cerevisiae RM11-1a growth, OD600, 24 h; higher = more signal, called active from +8 up or from −8 down
# [17] = growth of efflux-deficient E. coli DRC39 – strain DRC39, OD650, 24 h, E. coli filamentation inducers, primary screen (AID 1178);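 also: growth measured as culture turbidity by optical density at 650 nm; test concentration not given here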; conditions: E. coli DRC39 acrAB, higher = more signal, called active from +8 up or from −8 down
# [18] = growth of efflux-deficient E. coli DRC39 – strain DRC39, OD650, 48 h, E. coli filamentation inducers, primary screen (AID 1179);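 also: screen aims at cell division blockers that make cells filament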; conditions: E. coli DRC39 delta-acrAB growth, higher = more signal, called active from +8 up or from −8 down
# [19] = viability profiling in RPMI8226 myeloma cells – cell-based, resazurin fluorescence, basal, 24 h, PK04 Diversity Set, profiling panel (AID 1180); conditions: higher = more signal;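 also: RPMI8826 multiple myeloma cell line at 5000 cells per well; test concentration not given here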
# [20] = target: E3 ubiquitin-protein ligase XIAP (Homo sapiens) (UniProt P98170); experiment: small molecules binding XIAP protein – biophysical, small-molecule microarray, fluorescence 635 nm, primary screen (AID 1181); conditions: higher = more signal;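 also: score merges 667 nm emission and signal to noise over triplicate slides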
# E3 ubiquitin-protein ligase XIAP (Homo sapiens), sequence (P98170 whole entry, looked up): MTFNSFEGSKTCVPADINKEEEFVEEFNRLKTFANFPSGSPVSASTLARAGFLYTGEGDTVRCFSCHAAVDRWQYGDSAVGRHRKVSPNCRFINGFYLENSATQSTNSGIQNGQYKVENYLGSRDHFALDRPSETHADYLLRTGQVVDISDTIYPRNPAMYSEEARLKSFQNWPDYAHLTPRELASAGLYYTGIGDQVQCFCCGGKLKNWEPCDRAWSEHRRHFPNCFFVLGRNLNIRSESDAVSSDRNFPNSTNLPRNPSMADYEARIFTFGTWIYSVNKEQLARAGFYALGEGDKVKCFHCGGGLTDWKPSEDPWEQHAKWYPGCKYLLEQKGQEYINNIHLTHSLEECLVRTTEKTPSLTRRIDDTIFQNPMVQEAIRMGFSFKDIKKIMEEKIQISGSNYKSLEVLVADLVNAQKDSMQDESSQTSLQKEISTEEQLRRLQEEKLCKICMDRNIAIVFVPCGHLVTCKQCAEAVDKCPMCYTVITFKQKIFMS
# Dihydroorotate dehydrogenase (quinone), mitochondrial (Plasmodium falciparum (isolate 3D7)), sequence (Q08210 whole entry, looked up): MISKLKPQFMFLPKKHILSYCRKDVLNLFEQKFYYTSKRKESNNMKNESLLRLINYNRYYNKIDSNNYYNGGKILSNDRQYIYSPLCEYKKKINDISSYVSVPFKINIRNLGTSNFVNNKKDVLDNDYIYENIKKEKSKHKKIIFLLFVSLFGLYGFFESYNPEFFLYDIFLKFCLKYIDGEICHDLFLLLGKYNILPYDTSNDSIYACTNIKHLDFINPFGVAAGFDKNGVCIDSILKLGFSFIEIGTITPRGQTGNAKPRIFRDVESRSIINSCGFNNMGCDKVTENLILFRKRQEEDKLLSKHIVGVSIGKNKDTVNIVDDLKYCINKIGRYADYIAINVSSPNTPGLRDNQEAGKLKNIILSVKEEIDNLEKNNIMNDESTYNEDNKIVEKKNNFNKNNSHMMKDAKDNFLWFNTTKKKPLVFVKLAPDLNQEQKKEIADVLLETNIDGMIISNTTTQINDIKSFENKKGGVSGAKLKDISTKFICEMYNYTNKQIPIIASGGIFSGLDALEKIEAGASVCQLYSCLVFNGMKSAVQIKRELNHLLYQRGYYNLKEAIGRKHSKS
SMILES,z-score [1],z-score [2],z-score [3],z-score [4],z-score [5],z-score [6],z-score [7],z-score [8],z-score [9],z-score [10],z-score [11],z-score [12],z-score [13],composite z-score [14],z-score [15],z-score [16],z-score [17],z-score [18],z-score [19],composite z-score [20]
Cc1cc2c(nc1C)CCCN2CC(O)CN1CCCc2nc(C)c(C)cc21,-0.254,-0.0412,-0.949,-0.0227,0.391,0.00162,-0.414 (inactive),-0.108,0.382,0.189 (inactive),0.269,0.0477 (inactive),-0.644 (inactive),0.0382 (inactive),0.979 (inactive),0.255 (inactive),-0.494 (inactive),-0.242 (inactive),0.399,1.12
CCOC(=O)CCN1C(=O)[C@H]2[C@H]3[C@H](O)[C@H](O)CC(=NOCc4ccccc4)[C@H]3CC[C@H]2C1=O,0.14,-1.08,-0.416,0.0807,-0.273,0.239,0.392 (inactive),-0.508,-1.22,-0.553 (inactive),-0.436,0.556 (inactive),-1.34 (inactive),0.461 (inactive),0.365 (inactive),0.632 (inactive),0.955 (inactive),1.08 (inactive),-0.775,0.012
O=C(C=Cc1ccc2c(c1)OCO2)c1ccc(F)cc1,-0.182,0.867,-0.358,-3.26,-3.41,-0.698,-0.211 (inactive),-0.811,-0.286,0.275 (inactive),-0.214,-10.1 (active),-0.194 (inactive),0.184 (inactive),-0.245 (inactive),-0.31 (inactive),0.264 (inactive),-0.423 (inactive),-0.538,-0.176
O=C1[C@H]2[C@H]3[C@H](O)[C@H](O)CC(=NOC[C@@H](O)COCc4ccco4)[C@H]3CC[C@H]2C(=O)N1c1ccc(F)cc1F,1.1,1.06,-0.0367,0.621,-0.478,0.501,-0.162 (inactive),-0.117,-1.68,0.224 (inactive),0.474,-1.89 (inactive),0.988 (inactive),-2.54 (inactive),1.18 (inactive),-3.71 (inactive),-0.311 (inactive),-1.22 (inactive),-0.374,-0.446
COc1cccc([C@H]2Oc3ccc(OC)cc3C(=NOC[C@@H](C)[C@H](OCc3ccccc3)C(C)C)[C@@H]2O)c1,-0.956,0.488,-0.744,-0.596,-2.12,-3.51,-0.65 (inactive),-0.188,0.748,0.385 (inactive),-0.214,0.635 (inactive),-0.0524 (inactive),-0.212 (inactive),0.347 (inactive),0.846 (inactive),0.221 (inactive),-1.18 (inactive),0.0541,0.0015
CCCNC(=O)OC[C@H]1O[C@H](CCON=C(C)CCN2CCc3nc(CC)c(CC)cc3C2)C=C[C@@H]1Oc1ccc(OC)cc1,-0.142,0.73,-0.304,-2.95,-3.14,4.22,-1.48 (inactive),-0.0505,0.598,-0.245 (inactive),-1.09,-0.139 (inactive),-1.45 (inactive),0.358 (inactive),-0.598 (inactive),0.02 (inactive),-1.13 (inactive),-1.53 (inactive),0.622,-0.0559
CCc1cc2c(nc1CC)CCN(CCC(C)=NO[C@H](C)c1cn([C@H](CO)Cc3ccccc3)nn1)C2,0.449,1.22,0.405,0.341,-0.905,0.551,-1.37 (inactive),-0.664,0.105,-0.285 (inactive),-0.605,-0.0397 (inactive),-0.376 (inactive),1.07 (inactive),-0.503 (inactive),-0.0857 (inactive),-1.4 (inactive),-1.17 (inactive),-0.162,0.204
COc1ccc(C#C[C@@H]2C=C[C@H](OC(C)=O)[C@@H](COC(C)=O)O2)cc1,-0.142,0.49,0.419,-3.54,-2.65,-1.52,-0.197 (inactive),-0.437,-2.68,-0.0296 (inactive),0.0002,-1.59 (inactive),-2.77 (inactive),-0.531 (inactive),0.0372 (inactive),-0.939 (inactive),0.746 (inactive),0.348 (inactive),-1.49,-0.0801
C#CCCCON=C1C[C@@H](O)[C@@H](O)[C@@H]2[C@@H]3C(=O)N(C(C)(C)C)C(=O)[C@@H]3CC[C@@H]12,-0.145,-0.619,-0.486,0.154,0.381,-0.465,-0.286 (inactive),-0.0943,-0.283,-0.152 (inactive),-0.202,0.595 (inactive),-1.24 (inactive),0.289 (inactive),0.0001 (inactive),0.438 (inactive),-0.35 (inactive),-0.278 (inactive),0.0444,-0.0939
C=CC[C@@H]1C=C[C@H](ON=C(C)CCC(=O)OC[C@H]2O[C@H](c3ccccc3)C=C[C@@H]2Oc2ccc(OC)cc2)[C@@H](CO)O1,1.21,-0.741,-0.403,-1.91,-0.428,-0.859,0.0616 (inactive),0.0738,-1.02,0.524 (inactive),0.0276,0.31 (inactive),-0.517 (inactive),-0.582 (inactive),0.347 (inactive),-0.0293 (inactive),0.741 (inactive),1.15 (inactive),-0.212,-0.0272
CO[C@H]1COC(=O)[C@@H](C)COC(=O)[C@@H](OCc2ccccc2)C=C[C@@H]1C,-0.162,-0.197,0.373,-0.112,0.473,0.485,0.531 (inactive),0.458,0.0911,0.39 (inactive),0.409,-0.471 (inactive),0.687 (inactive),0.976 (inactive),-0.601 (inactive),1.14 (inactive),0.334 (inactive),-0.183 (inactive),0.681,0.131
CCCCC#C[C@@H]1C=C[C@H](Oc2cc(OC)c(OC)c(OC)c2)[C@@H](COC(=O)OCC)O1,1.75,-0.931,0.928,-2.65,-1.86,-0.163,0.841 (inactive),0.23,-0.254,-0.108 (inactive),-0.826,-0.535 (inactive),-1.03 (inactive),-1.48 (inactive),0.806 (inactive),0.628 (inactive),1.02 (inactive),0.751 (inactive),-0.65,-0.113
CCOC(=O)[C@H](Cc1ccccc1)NC(=O)CCC1CC(OC(=O)NCCc2ccc(F)cc2)CC2(CCCC(COC(=O)NCCCN3CCCC3=O)O2)O1 (stereo not given in full),1.57,-0.0501,0.43,0.356,-0.335,0.668,-0.182 (inactive),0.437,-1.09,-0.972 (inactive),-0.0038,-0.196 (inactive),0.374 (inactive),-1.73 (inactive),0.781 (inactive),-1.25 (inactive),-0.198 (inactive),-0.926 (inactive),0.898,-0.0622
